Test results as given in PubChem BioAssay AID1259421 (Broad Institute, 2018).
Where “and” joins values, the source holds several entries; their conditions need not be identical. Identical values can stand only once. Hit rate of the full screen: of about 6,400 compounds, about 610 (9.5%) were called active. This is one part of a sample in which actives are shown more often than they occur. No stated cut-off is given here; in the data, active means activity change below about -70%; inconclusive means no clear call, values can overlap the other calls; inactive means above that. More than one record can exist for a structure, and the calls need not agree. Where a SMILES comes first, the peptide text is derived from it.

Assay: Toxoplasma gondii ME49Luc growth in HeLa cells, luciferase, no IFN-y, primary screen (AID 1259421)
Settings: T. gondii ME49Luc in HeLa, 72 h, stronger effect = lower value, concentration not given here

Structure (SMILES) | activity change, negative = inhibition
C=C[C@@]1(C)CC(=O)[C@]2(O)[C@@]3(C)[C@@H](O)CCC(C)(C)[C@@H]3[C@H](OC(=O)CCN(C)C)[C@H](OC(C)=O)[C@@]2(C)O1 | 0.0952% (inactive)
COc1cc(/C=C/C(=O)O[C@H]2CC[C@]34CC35CC[C@]3(C)[C@@H](C(C)CCC=C(C)C)CC[C@@]3(C)C5CCC4C2(C)C)ccc1O (some centres not stated) | 9.65% (inactive)
CC12C(=O)OC(=O)C1(C)C1CCC2O1 (configuration not stated) | -87.3% (active)
NC(CC(F)C(=O)O)C(=O)O (configuration not stated) | 4.86% (inactive)
CC(=O)N(C)C1(c2ccccc2)CCN(CCC[C@]2(c3ccc(Cl)c(Cl)c3)CCCN(C(=O)c3ccccc3)C2)CC1 | -7.4% (inactive)
CN(C)CC/C=C1/c2ccccc2COc2ccccc21 | -63.2% (inactive) and 23.5% (inactive) and 10.1% (inactive)
COC(=O)C(CCCN=C(N)N)NC(=O)CCCc1c(-c2ccccc2)[nH]c2c(F)cc(F)cc12 (configuration not stated) | 11.7% (inactive)
O=c1c2cc(O)c(O)cc2oc2cc(O)c(C3O[C@H](CO)[C@H](O)[C@@H](O)[C@H]3O)c(O)c12 (some centres not stated) | 3.15% (inactive)
C[C@@H](NC(=O)/C(C#N)=C\c1ccc(O)c(O)c1)c1ccccc1 | -3.05% (inactive)
C/C(=C(/CCO)SSCC1CCCO1)N(C=O)Cc1cnc(C)nc1N (configuration not stated) | 15% (inactive)
CCCn1c(=O)c2[nH]cnc2n(-c2ccc(Cl)cc2)c1=O | 15.7% (inactive) and 11% (inactive)
COc1ccc2nc(S(=O)Cc3ncc(C)c(OC)c3C)[nH]c2c1 (configuration not stated) | 29.5% (inactive) and 32.8% (inactive) and 15.1% (inactive)
CN1CCC(Nc2ncc3ncnc(Nc4ccc(F)c(Cl)c4)c3n2)CC1 | 7.3% (inactive)
O=C(O)/C=C/c1ccc(Cn2ccnc2)cc1 | -0.196% (inactive) and 8.1% (inactive)
CC(=O)O[C@]1(C(C)=O)CC[C@H]2[C@@H]3CCC4=CC(=O)CCC4=C3[C@@H](c3ccc(N(C)C)cc3)C[C@@]21C | -58.3% (inactive)
Nc1nc2c(sc(=O)n2[C@@H]2O[C@H](CO)[C@@H](O)[C@H]2O)c(=O)[nH]1 | -8.34% (inactive)
CC1(C)S[C@H]2[C@@H](NC(=O)[C@@H](NC(=O)N3CCN(S(C)(=O)=O)C3=O)c3ccccc3)C(=O)N2[C@@H]1C(=O)O | 5.45% (inactive)
COc1c(C)c2c(c(O)c1C/C=C(/C)CCC(=O)O)C(=O)OC2 | -79.6% (active)
CN(C)Cc1cccc(N=C(c2ccccc2)c2c(O)[nH]c3cc(C(=O)N(C)C)ccc23)c1 | -81.4% (active)

Structure (SMILES) | activity change, negative = inhibition
CC(=O)O[C@@H]1CC[C@@]2(C)C(CC[C@]3(C)C2C(=O)C=C2[C@@H]4[C@@H](C)[C@H](C)CC[C@]4(C)CC[C@]23C)[C@@]1(C)C(=O)O (some centres not stated) | -14.9% (inactive)
N#CCC(=O)NN | 10.7% (inactive)
COc1nccc(-c2c(-c3ccc(F)cc3)ncn2C2CCC(O)CC2)n1 (configuration not stated) | -77.2% (active)
O=C(NCC(=O)N1CC[C@H](NC2CCC(O)(c3ccc(-c4ncccn4)cn3)CC2)C1)c1cccc(C(F)(F)F)c1 (some centres not stated) | 13.2% (inactive)
CCS(=O)(=O)N(C)[C@H]1c2cc(C#N)ccc2OC(C)(C)[C@@H]1O (racemic) | 9.6% (inactive)
CCS(=O)(=O)N(C)C1c2cc(C#N)ccc2OC(C)(C)C1O (configuration not stated) | -6.08% (inactive)
COc1cc(Br)c(Nc2nc(-c3c(C)nc4ncccn34)cs2)c(Br)c1 | 13.9% (inactive)
CC(C)CCN1c2nc(Nc3cc(F)c(O)c(F)c3)ncc2N(C)C(=O)C1C (configuration not stated) | -84.4% (active)
CO/N=C(/C(=O)NC1C(=O)N2C(C(=O)OC(C)OC(C)=O)=C(COC(N)=O)CSC12)c1ccco1 (configuration not stated) | 4.1% (inactive)
CCCCCCCC/C=C/CCCCCCCC(=O)NCc1ccc(O)c(OC)c1 | 6.46% (inactive)
NCC(=O)N[C@@H](CCC(N)=O)C(=O)O (H-Gly-Gln-OH) | 6.58% (inactive)
CNC(=O)c1ccccc1Nc1cc(Nc2ccc(N3CCOCC3)cc2OC)ncc1C(F)(F)F | -46.5% (inactive)
CN(C)CC(=O)Nc1ccc2[nH]c(=O)c3ccccc3c2c1 | -4.97% (inactive)
COc1ccc(CCN(C)CCCC(C#N)(c2cc(OC)c(OC)c(OC)c2)C(C)C)cc1OC (configuration not stated) | 41.7% (inactive)
CC(C)c1c(C(=O)Nc2ccccc2)c(-c2ccccc2)c(-c2ccc(F)cc2)n1CC[C@@H](O)C[C@@H](O)CC(=O)O | 9.33% (inactive)
C[C@H](NC(=O)C(C)(C)Oc1ccc(C(F)(F)F)cn1)[C@@H](Cc1ccc(Cl)cc1)c1cccc(C#N)c1 | -17.6% (inactive)
CCc1cc(Cl)c(OC)c(C(=O)NCC2CCCN2CC)c1O (configuration not stated) | 0.175% (inactive)
CS(=O)(=O)Oc1ccc2c(NC(N)=O)c(C(=O)c3ccc(Cl)cc3Cl)oc2c1 | 6% (inactive) and -81.6% (active)
